Laboratory results taken from PubChem BioAssay AID1159580 (chemical genetic matrix, 2015).
In all, about 5,500 compounds went through this assay and about 2,000 (36%) were called active. Another 18% or so got no clear call; they are omitted. Cut-off read from the data, not from the text of the source: active = normalized growth mostly below about 0.91 (no sharp cut-off); inconclusive = no clear call, values can overlap the other calls; inactive = mostly above about 0.92. The list shows a part of the results.

Experiment: chemical genetic growth profiling, strain panel (AID 1159580);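 note: tested at 20 µM; growth read once vehicle control cultures reached saturation at 30 °C; 1 = growth at the plate median or of vehicle wells; lower values mean less growth of the strain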
Conditions: S. cerevisiae deletion strains, growth OD
[1] = locus YHR030C, strain SLT2, hits give low values

Measured: normalized growth

O=C(O)CC(O)(CC(=O)O)C(=O)O
inactive: locus YAL021C, strain ccr4, hits give low values 1 | locus YAL026C, strain drs2, hits give low values 1.01 | locus YAL030W, strain snc1, hits give low values 1 | locus YBL061C, strain skt5, hits give low values 1.01 | locus YBR009C, strain hhf1, hits give low values 1 | locus YBR023C, strain chs3, hits give low values 1.01 | locus YBR171W, strain sec66, hits give low values 1.01 | locus YBR231C, strain swc5, hits give low values 1.01 | locus YBR279W, strain paf1, hits give low values 1 | locus YCL011C, strain gbp2, hits give low values 1.01 | locus YCL016C, strain dcc1, hits give low values 0.997 | locus YCL069W, strain vba3, hits give low values 1.01 | locus YCR088W, strain abp1, hits give low values 1.02 | locus YDL005C, strain med2, hits give low values 1.01 | locus YDL040C, strain nat1, hits give low values 1.01 | locus YDR001C, strain nth1, hits give low values 0.998 | locus YDR069C, strain doa4, hits give low values 1.03 | locus YDR137W, strain rgp1, hits give low values 1 | locus YDR159W, strain sac3, hits give low values 1 | locus YDR195W, strain ref2 1.05 | locus YDR297W, strain sur2, hits give low values 0.994 | locus YDR334W, strain swr1, hits give low values 1 | locus YDR335W, strain msn5, hits give low values 1.01 | locus YDR392W, strain spt3, hits give low values 0.966 | locus YEL003W, strain gim4, hits give low values 0.998 | locus YEL037C, strain rad23, hits give low values 1.01 | locus YEL061C, strain CIN8 (second series), hits give low values 1 | locus YER015W, strain faa2, hits give low values 1.02 | locus YER016W, strain bim1, hits give low values 1.01 | locus YER111C, strain swi4, hits give low values 1.01 | locus YER155C, strain BEM2 (second series), hits give low values 1.05 | locus YFR010W, strain ubp6, hits give low values 1.02 | locus YGL167C, strain pmr1, hits give low values 1.01 | locus YGL173C, strain kem1, hits give low values 0.999 | locus YGL227W, strain vid30, hits give low values 1.01 | locus YGL240W, strain doc1, hits give low values 1.02 | locus YGL253W, strain hxk2, hits give low values 0.997 | locus YHR013C, strain ard1, hits give low values 1 | locus YHR027C, strain rpn1, hits give low values 1.01 | [1] 0.979 | locus YHR079C, strain IRE1, hits give low values 0.995 | locus YHR142W, strain chs7, hits give low values 0.993 | locus YJL092W, strain hpr5, hits give low values 1.01 | locus YJL095W, strain BCK1 (second series), hits give low values 1.02 | locus YJL095W, strain BCK1, hits give low values 1.02 | locus YJL115W, strain asf1, hits give low values 1.03 | locus YJL129C, strain trk1, hits give low values 1.03 | locus YJL154C, strain vps35, hits give low values 1.01 | locus YJL164C, strain tpk1, hits give low values 1 | locus YJL166W, strain qcr8, hits give low values 1.03 | locus YJL187C, strain SWE1, hits give low values 1.01 | locus YJR066W, strain TOR1, hits give low values 0.953 | locus YKL160W, strain elf1, hits give low values 1.01 | locus YKR026C, strain gcn3, hits give low values 1.01 | locus YKR091W, strain srl3, hits give low values 1.01 | locus YLL001W, strain dnm1, hits give low values 1.01 | locus YLL026W, hits give low values 0.999 | locus YLL041C, strain sdh2, hits give low values 1.01 | locus YLR027C, strain aat2, hits give low values 1 | locus YLR113W, strain HOG1, hits give low values 1.02 | locus YLR221C, strain rsa3, hits give low values 0.988 | locus YLR258W, strain gsy2, hits give low values 1.01 | locus YLR262C, strain YPT6 (second series), hits give low values 1.02 | locus YLR320W, strain mms22, hits give low values 0.998 | locus YLR342W, strain FKS1, hits give low values 1.02 | locus YLR357W, strain rsc2, hits give low values 1 | locus YLR370C, strain arc18, hits give low values 0.982 | locus YLR384C, strain iki3, hits give low values 1.01 | locus YML120C, strain ndi1, hits give low values 1.01 | locus YMR058W, strain fet3, hits give low values 1.01 | locus YMR125W, strain sto1, hits give low values 1.02 | locus YMR129W, hits give low values 1.01 | locus YMR205C, strain PFK2, hits give low values 1.01 | locus YMR231W, strain pep5, hits give low values 1.01 | locus YNL071W, strain lat1, hits give low values 1 | locus YNL183C, strain NPR1, hits give low values 0.98 | locus YNL209W, strain ssb2, hits give low values 0.998 | locus YNL248C, strain rpa49, hits give low values 1.01 | locus YNL322C, strain KRE1 (second series), hits give low values 1 | locus YNR049C, strain mso1, hits give low values 1 | locus YOR001W, strain rrp6, hits give low values 1.04 | locus YOR070C, strain gyp1, hits give low values 1.01 | locus YOR080W, strain dia2, hits give low values 1.02 | locus YOR083W, strain WHI5, hits give low values 1.02 | locus YOR106W, strain vam3, hits give low values 1.02 | locus YOR231W, strain MKK1, hits give low values 0.985 | locus YOR265W, strain rbl2, hits give low values 1.01 | locus YOR270C, strain vph1, hits give low values 0.988 | locus YOR290C, strain snf2, hits give low values 0.99 | locus YPL051W, strain arl3, hits give low values 1.01 | locus YPL078C, strain atp4, hits give low values 1.03 | locus YPL106C, strain sse1, hits give low values 1.01 | locus YPL240C, strain hsp82, hits give low values 1 | locus YPL256C, strain CLN2, hits give low values 0.968

CCCC(CC(=O)O)(C(=O)O)c1ccccc1 (stereo not given)
inactive: locus YAL013W, strain DEP1, hits give low values 1.01 | locus YBR229C, strain ROT2, hits give low values 1 | locus YCL061C, strain MRC1, hits give low values 1.01 | locus YDL101C, strain DUN1, hits give low values 1.01 | locus YDR150W, strain NUM1, hits give low values 1 | locus YEL061C, strain CIN8, hits give low values 1.01 | locus YGR078C, strain PAC10, hits give low values 1 | locus YGR229C, strain SMI1, hits give low values 1.01 | [1] 1.12 | locus YHR087W, strain rtc3, hits give low values 1 | locus YJR043C, strain POL32, hits give low values 1.01 | locus YJR075W, strain HOC1, hits give low values 1 | locus YLR039C, strain RIC1, hits give low values 1.03 | locus YLR058C, strain SHM2 (second series), hits give low values 1.01 | locus YLR085C, strain ARP6, hits give low values 1.05 | locus YLR262C, strain YPT6, hits give low values 1.02 | locus YML094W, strain GIM5, hits give low values 1.02 | locus YMR219W, strain ESC1, hits give low values 1.01 | locus YMR263W, strain SAP30, hits give low values 1 | locus YNL153C, strain GIM3, hits give low values 1 | locus YNL298W, strain CLA4 (second series), hits give low values 1.03 | locus YNL322C, strain KRE1, hits give low values 0.998 | locus YNR030W, strain Alg12, hits give low values 1.01 | locus YPL055C, strain LGE1, hits give low values 1.06 | locus YPL241C, strain CIN2, hits give low values 1.02 | locus YPR135W, strain CTF4, hits give low values 1.06
